One test relates to CRL-7250. In words: Cytotoxic Profiling of Annotated Libraries Using Quantitative High-Throughput Screening (AID 1296008). For max response: % is set by controls: 0 for no effect and ±100 for the full control effect. To be noted: Five cell lines viability, CellTiter-Glo ATP luminescence, 48-72 h; max response: hits give low values. In short, it runs like this:
(§1)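 Cytotoxicity was measured as CellTiter-Glo ATP luminescence, read after 10 min at room temperature. Compound treatment of the cells lasted 48 or 72 hr at 37 degrees Celsius in a qHTS format.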

In another test the test system is HEK293. Described as above. Particulars: Five cell lines viability, CellTiter-Glo ATP luminescence, 48-72 h; max response: hits give low values. The essentials:
as §1

The next test has as its system HaCat. Described as above. To be noted: Five cell lines viability, CellTiter-Glo ATP luminescence, 48-72 h; max response: hits give low values. In short, it runs like this: as §1
A further test deals with W2. In words: qHTS profiling for inhibitors of Plasmodium falciparum proliferation (AID 504749). Note: potency is the fitted concentration of half-maximal effect. Particulars: P. falciparum in erythrocytes, SYBR Green DNA, 72 h; series mostly up to 28.7 µM. In short, it runs like this:
(§2)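 In a 72 h erythrocytic culture (37 C, humidified, 5% CO2) at 2.5% hematocrit and 0.3% starting parasitemia, compounds were tested; SYBR Green I in detergent lysis buffer stained parasite DNA overnight.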

In another test the test system is PC26. Described as above. To be noted: P. falciparum in erythrocytes, SYBR Green DNA, 72 h; series mostly up to 28.7 µM. In short, it runs like this: as §2
The next test has as its system PC49. The description is as above. Particulars: P. falciparum in erythrocytes, SYBR Green DNA, 72 h; series mostly up to 28.7 µM. In short, it runs like this: as §2
The subject of another test is SC27B. The description is as above. Particulars: P. falciparum in erythrocytes, SYBR Green DNA, 72 h; series mostly up to 28.7 µM. The essentials:
as §2

The test system of a further test is TAB109. Described as above. Particulars: P. falciparum in erythrocytes, SYBR Green DNA, 72 h; series mostly up to 28.7 µM. The essentials: as §2
A further test concerns TAB113. The test is described as above. Particulars: P. falciparum in erythrocytes, SYBR Green DNA, 72 h; series mostly up to 28.7 µM. In short, it runs like this:
as §2

In the next test the test system is TAB165. The test is described as above. To be noted: P. falciparum in erythrocytes, SYBR Green DNA, 72 h; series mostly up to 28.7 µM. The essentials:
as §2

Inconclusive results are not listed. A number with no mark means an inactive call. Activity calls are given as the source filed them. Calls come from the whole dose curve; as a rule, active = well fitted inhibition curve with a large enough effect; inconclusive = small, poorly fitted or top-dose-only effect; inactive = flat fitted curve, though single readings scatter.
Note: nearly all actives have a fitted effect of over 60% in size.

Turning to `C=C(C)[C@H]1O[C@H]2CC[C@@]3(C)[C@@](O)(CC[C@H]4[C@@H]5OC(C)(C)[C@H]6C[C@@H]7C(=C)Cc8c(Cl)cc9[nH]c(c5c9c8[C@@]76O)[C@@]43C)[C@]23O[C@@H]3[C@H]1O`, the values for the max response with CRL-7250 and in the test on HaCat were -5.7% and 4.01%, respectively. For the same molecule, the outcome in the test on HEK293 was inactive.

Consider `COC(=O)C1(C)CCC(O)C2(C)c3c(O)cc(C(C)C)cc3C(O)C(OC(C)=O)C12` (stereo unspecified), for which the result with CRL-7250 and in the test on HEK293 was inactive. In addition, in the test with HaCat, the max response was -12.7%.

On to `CN1C(=O)N(c2ccc(C#N)c(C(F)(F)F)c2)C(=O)[C@]1(CO)c1ccccc1`, for which, in the test with CRL-7250, the result was inactive. The max response in the test on HEK293 was -8.53%; in the test on HaCat, 1.18%.

On to `C=C[C@H]1[C@H](O[C@@H]2O[C@H](CO)[C@@H](O)[C@H](O)[C@H]2O)OC=C2C(=O)OCC[C@H]21`, for which the values for the max response in the test with CRL-7250 and in the test with HaCat were -1.15% and 1.24%, respectively. In addition, in the test with HEK293, the result was inactive.

As to `C[CH2][Hg][S]c1ccccc1C(=O)O`, the Potency in the test on W2 is 2130 nM (active).

Regarding `O=C1CC[C@@]2(O)C3Cc4ccc(O)c5c4C2(CCN3CC2CC2)[C@H]1O5` (stereo partly specified), the Potency result with PC26, in the test on PC49, with SC27B, in the test with TAB109, with TAB113 and in the test on TAB165 was “inactive” each time.

As to `CCCC(C)C1(CC)C(=O)NC(=O)NC1=O` (stereo unspecified), the Potency entry with PC26, in the test with PC49, with SC27B, with TAB109, in the test with TAB113 and with TAB165 was “inactive” throughout. The Potency entry in the test with W2 is “inactive”.

For the molecule `O=P(O)(O)C(Cl)(Cl)P(=O)(O)O`, the Potency result with PC26, with PC49, in the test with SC27B, in the test on TAB109, in the test with TAB113 and in the test on TAB165 was “inactive” in each case. The Potency entry in the test on W2 was “inactive”.

For the molecule `C=CCN(C1=NCCN1)c1c(Cl)cccc1Cl`, the Potency entry with PC26, in the test on PC49, in the test with SC27B, with TAB109, in the test on TAB113 and in the test with TAB165 was “inactive” in each case. Also, the Potency result in the test on W2 is “inactive”.

Consider `O=C1CN=C(c2ccccc2)c2cc(Cl)ccc2N1CC1CC1`, for which the Potency result in the test with PC26, with PC49, with SC27B, in the test on TAB109, in the test with TAB113 and with TAB165 was “inactive” throughout.

Turning to `O=C(OCCN1CCCCC1)C(O)(c1ccccc1)c1ccccc1`, the Potency entry in the test on PC26, in the test on PC49, in the test on SC27B, in the test with TAB109, in the test on TAB113 and with TAB165 was “inactive” each time. The Potency result in the test with W2 was “inactive”.

Take `CCC1(c2ccccc2)C(=O)NC(=O)NC1=O`: the Potency result in the test on PC26, with PC49, in the test with SC27B, in the test with TAB109, in the test with TAB113 and in the test on TAB165 was “inactive” in each case. In addition, the Potency result in the test with W2 is “inactive”.

On to `C=CCN1CCC23c4c5ccc(O)c4O[C@H]2C(=O)CC[C@@]3(O)C1C5` (stereo partly specified), for which the Potency result with PC26, with PC49, in the test with SC27B, in the test with TAB109, in the test on TAB113 and in the test on TAB165 was “inactive” in each case. Further, the Potency result in the test with W2 is “inactive”.

For `O=S(=O)(O)c1cc(O)ccc1O`, the Potency result with PC26, in the test with PC49, in the test on SC27B, in the test with TAB109, with TAB113 and in the test with TAB165 was “inactive” throughout. Further, in the test on W2, the Potency entry was “inactive”.

On to `CCOC(=O)c1ccccc1C(=O)OCC`, for which the Potency result in the test with PC26, with PC49, in the test on SC27B, in the test with TAB109, with TAB113 and in the test with TAB165 was “inactive” each time. For the same molecule, in the test on W2, the Potency entry is “inactive”.

On to `Clc1ccc(Cl)cc1`, for which the Potency entry in the test on PC26, in the test with PC49, in the test on SC27B, with TAB109, with TAB113 and in the test on TAB165 was “inactive” throughout. The Potency entry in the test on W2 was “inactive”.

As for `O=C1CN(O)C(c2ccccc2)=c2cc(Cl)ccc2=N1`, the Potency result in the test on PC26, in the test on PC49, in the test on SC27B, in the test on TAB109, in the test on TAB113 and in the test with TAB165 was “inactive” each time. Further, the Potency entry with W2 was “inactive”.

Take `Clc1ccc(C2(Cn3cncn3)OCCO2)c(Cl)c1`: the Potency result in the test on PC26, in the test with PC49, in the test with SC27B, with TAB109, with TAB113 and in the test with TAB165 was “inactive” in each case. For the same molecule, the Potency entry with W2 was “inactive”.

Turning to `O=C1CCO1`, the Potency entry in the test on PC26, in the test on PC49, with SC27B, in the test with TAB109, in the test with TAB113 and with TAB165 was “inactive” throughout. Moreover, the Potency entry in the test on W2 was “inactive”.

Turning to `C[C@H]1CC[C@@H]2[C@@H](C)[C@H]3[C@H](C[C@H]4[C@@H]5CC=C6CC(O[C@@H]7O[C@H](CO)[C@H](O)[C@H](O[C@@H]8O[C@H](CO)[C@@H](O)[C@H](O)[C@H]8O)[C@H]7O[C@H]7O[C@@H](C)[C@H](O)[C@@H](O)[C@H]7O)CC[C@]6(C)[C@H]5CC[C@]34C)N2C1` (stereo partly specified), the Potency result in the test with PC26, in the test on PC49, with SC27B, in the test on TAB109, in the test with TAB113 and with TAB165 was “inactive” throughout.

As for `CC(C)(O)C1C2OC(=O)C1C1(O)CC3OC34C(=O)OC2C14C` (stereo unspecified), the Potency entry in the test with PC26, with PC49, in the test on SC27B, in the test with TAB109, in the test with TAB113 and with TAB165 was “inactive” throughout. Besides, in the test with W2, the Potency entry was “inactive”.

In the case of `O=[N+]([O-])c1ccc(F)c([N+](=O)[O-])c1`, the Potency result in the test on PC26, in the test on PC49, in the test on SC27B, with TAB109, in the test on TAB113 and with TAB165 was “inactive” each time. In addition, the Potency result in the test with W2 was “inactive”.

Consider `CCNC(C)Cc1cccc(C(F)(F)F)c1` (stereo unspecified), for which the Potency result with PC26, with PC49, in the test with SC27B, in the test on TAB109, with TAB113 and in the test with TAB165 was “inactive” in each case.

As for `O=C/C=C/c1ccccc1`, the Potency result with PC26, in the test with PC49, with SC27B, in the test on TAB109, with TAB113 and in the test with TAB165 was “inactive” each time. Further, the Potency entry in the test on W2 is “inactive”.

As to `C=CCN1CC[C@]23c4c5ccc(O)c4O[C@H]2[C@@H](O)C=C[C@H]3[C@H]1C5`, the Potency result in the test on PC26, in the test with PC49, in the test on SC27B, in the test on TAB109, in the test on TAB113 and in the test on TAB165 was “inactive” in each case. Also, in the test on W2, the Potency entry is “inactive”.

Turning to `C[N+]1(C)C2CCC1CC(OC(=O)c1c[nH]c3ccccc13)C2` (stereo unspecified), the Potency result in the test with PC26, in the test on PC49, in the test on SC27B, in the test on TAB109, in the test on TAB113 and with TAB165 was “inactive” in each case. In addition, the Potency result in the test on W2 is “inactive”.

The values are drawn from PubChem BioAssay (NCATS).
